A selection: hits, their analogues and other compounds. The true share with any hit is near 7.6%.
KB-V1 MDR tox: kills drug-selected multidrug resistant KB-V1 cells | KB-V1 MDR cells viability, CellTiter-Glo, 72 h | Potency, µM (titrated, usually from 46.1 µM), actives largely listed as cytotoxic | 3.4% of 400,000 active | AID 1347076; also: potency is read from the fitted curve at half-maximal effect; % is scaled to controls: 0 for no effect and ±100 for the full control effect; nearly all actives have a fitted effect of over 60% in size
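KB-V1 MDR subline cells in DMEM (phenol-red free, 10% FBS) exposed to compounds in qHTS concentration series for 72 h at 37 degrees C. Viability read by CellTiter-Glo luminescence; concentration-effect curves fitted after normalization and correction.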
KCNH2 3.1 block: KCNH2 3.1 (human) potassium channel inhibition. activity change, % (tested at about 1.8 µM). AID 720553. 0.95% of 340,000 active. U2OS KCNH2 3.1, thallium flux FluxOr; active compounds read low;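 active = maximum activity change below -70%; inconclusive = maximum activity change from -70% to -50%; inactive = maximum activity change above -50%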;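 also: thallium influx rate constant from kinetic fluorescence after stimulation buffer; % is scaled to controls: 0 for no effect and ±100 for the full control effect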
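U2OS cells transduced with KCNH2 3.1 mutant virus (1.77 x 10^8 /mL, 4 h), plated overnight at 37 C, loaded 45 min with FluxOr dye plus Red40 quencher. Thallium flux rate constant from kinetic reads after stimulation buffer, normalised to controls.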
MCF10A rerep: induces DNA re-replication in MCF 10a normal breast cells; 2.9% of 350,000 active; AID 624296; Potency, µM (titrated, usually from 46.1 µM), for inactives: top-dose activity, positive = re-replication, hits mostly activators; MCF 10A DNA re-replication, Hoechst nuclear intensity, 48 h; also: potency is read from the fitted curve at half-maximal effect; % of control where 0% means no effect; nearly all actives have a fitted effect of over 50% in size
KB-3-1 cytotox: KB-3-1 parental cell cytotoxicity. Potency, µM (series often up to 46.1 µM), actives largely listed as cytotoxic. 1.4% of 400,000 active. AID 1347075. KB-3-1 viability, CellTiter-Glo ATP luminescence, 72 h; also: potency is read from the fitted curve at half-maximal effect; % is scaled to controls: 0 for no effect and ±100 for the full control effect; nearly all actives have a fitted effect of over 60% in size
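Parental KB-3-1 adenocarcinoma cells in phenol-red-free DMEM with 10% FBS were pin-treated with compounds at several concentrations, incubated 72 h at 37 °C, and viability read by CellTiter-Glo luminescence; concentration-effect curves were fitted after normalization.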
SW480 rereplic: inducers of DNA re-replication in SW480 colon cancer cells | SW480 DNA re-replication, Hoechst DNA content imaging, 48 h | Potency, µM (series often up to 46.1 µM), for inactives: at the highest dose re-replication activation, usual class: activators | 1.8% of 340,000 active; also: potency is read from the fitted curve at half-maximal effect; % of control where 0% means no effect; nearly all actives have a fitted effect of over 55% in size
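Cells (250 per well) received 23 nL compound or DMSO by pin tool and were kept 48 hr at 37 C, 5% CO2. Nuclei were then stained with Hoechst for 40 min and scanned for DNA content.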
hERG WT inh: inhibitors of human wildtype KCNH2 potassium channel. Q12809. U2OS, BacMam KCNH2, thallium flux FluxOr; active compounds read low. activity change, % at 1.84 µM. 0.37% of 340,000 active. AID 720551;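 active = maximum activity change below -70%; inconclusive = maximum activity change between -70% and -50%; inactive = maximum activity change above -50%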; also: % is scaled to controls: 0 for no effect and ±100 for the full control effect
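U2OS cells transduced with wild-type KCNH2 virus are loaded with FluxOr dye for 45 min, and thallium flux is measured in kinetic reads before and after stimulation buffer. Rate constants are normalized to DMSO controls.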
* hit, by the source's call; i = inactive; ? = inconclusive; / = no result shown; [ ] = dose if it differs, or a comment. Unless noted, calls follow the shape of the dose curve; as a rule, active = well fitted curve in the direction sought with a large enough effect; inconclusive = small, poorly fitted or top-dose-only effect, or another doubt; inactive = no such curve, though single readings can be large; an effect the other way counts as inactive or inconclusive.

SMILES	KB-V1 MDR tox	KCNH2 3.1 block	MCF10A rerep	KB-3-1 cytotox	SW480 rereplic	hERG WT inh
Cc1ccc2[nH]c3c(c2c1)CCCC3NC(=O)CCl (stereo not given)	?	-2	21µM*	i	8.2µM*	21
CCCCC1S/C(=N/N=C/c2ccc(OC)cc2)N(Cc2ccc(OC)cc2)C1=O (stereo not given)	8.2µM*	-1	2%	i	?	-6
COc1ccc(-n2c(C)nnc2SCC(=O)N2CCOCC2)cc1	i	14	-1%	i	1%	-6
COc1ccc(OC)c(NC(=O)c2cc(-c3cc(Cl)ccc3O)n[nH]2)c1	?	1	15µM*	?	?	2
CCN(CC)c1ccccc1/C=C/[n+]1ccc(CCCCI)c2ccccc21	?	/	/	3.7µM*	/	/
Cc1cc(S(=O)(=O)N2CCCCCC2)c(Cl)cc1Cl	?	1	19%	i	7%	-7
CCc1ccc(CNC(=O)c2cc3c(s2)-c2ccccc2OC3)cc1	?	/	/	15µM*	/	/
CC(C)C[C@@H](CN)NC(=O)c1nc[nH]c1C(=O)N[C@@H](C)C(=O)CNC[C@H](C)NC(=O)c1nc[nH]c1C(=O)N[C@@H](Cc1ccccc1)C(=O)O	i	-4	12%	i	-2%	0
Cc1cc(C)c2nc(Cl)c(CN(Cc3ccco3)C(=O)Nc3ccccc3C)cc2c1	i	5	?	i	?	2
CCOC(=O)CSc1nc(C2CC2)cc(-c2ccc(Cl)cc2)c1C#N	21µM*	-6	26%	i	-49%	-1
CCOC(=O)c1[nH]c2ccccc2c1NC(=O)c1ccc(OCC)cc1	i	/	/	i	/	/
Cc1cc(OCC(=O)NCc2ccncc2)c2c(C)c(C)c(=O)oc2c1	?	-6	9%	i	-40%	-5
CCCn1nc(NC(=O)c2ccco2)c2cc3ccccc3nc21	?	19	16µM*	?	18µM*	-1
Nc1nnnn1/N=C/c1ccc(Br)cc1	i	-12	?	i	-43%	0
CCn1c(=O)cc(SCC(=O)NCc2ccco2)c2ccccc21	?	6	3.7µM*	26µM*	21µM*	-10
CC1CCCCN1C(=O)C(=O)c1cn(CC(=O)N2CCCCCC2)c2ccccc12 (stereo not given)	i	-32	7%	i	1%	-2
COc1ccc(C(CNC(=O)c2cccc(S(=O)(=O)N3CCCc4ccccc43)c2)N(C)C)cc1 (stereo not given)	2.3µM*	-74*	17%	?	?	-18
Cc1cc(NC(=O)CCN2C(=O)C3C4CCC(C4)C3C2=O)c(C)cc1Br (stereo not given)	15µM*	4	4%	i	-2%	5
COc1ccc(C2c3ccc4ccccc4c3Oc3ncn(CCCO)c(=N)c32)cc1 (stereo not given)	i	-8	?	i	?	4
COc1cccc(CN2C(=O)[C@H]3Cc4c([nH]c5ccccc45)C(C)(C)N3C2=O)c1	16µM*	/	?	i	0%	/
O=C1/C(=C\c2ccsc2)N2CCC1CC2	i	-5	-1%	i	-4%	0
COc1ccc(C2CCCN2C(=S)Nc2cccc(Cl)c2)cc1OC (stereo not given)	i	0	4%	?	-1%	-5
COc1ccccc1CCc1nnc(CCC(=O)N(C)Cc2cccc3ncccc23)o1	8.2µM*	-18	?	i	0%	-6
CCOC(=O)c1ccsc1NC(=O)CCS(=O)(=O)c1ccccc1	/	-1	-1%	/	?	5
COc1ccc(CNC(=S)N/N=C/c2ccc(OC)c(OC)c2)cc1	i	-15	23%	i	2%	2
SMILES	KB-V1 MDR tox	KCNH2 3.1 block	MCF10A rerep	KB-3-1 cytotox	SW480 rereplic	hERG WT inh
Cc1oc(-c2ccccc2F)nc1CN1CCC(C(=O)NC2CCCCCCC2)CC1	12µM*	-9	8%	i	2%	9
COc1ccc([N+](=O)[O-])cc1NC(=O)CSCc1cc(C)cc(C)c1	i	-4	-9%	i	?	5
CCOc1ccc(S(=O)(=O)N2CCN(C(=O)c3ccc(Cl)c(S(=O)(=O)N4CCOCC4)c3)CC2)cc1	i	2	-4%	i	-12%	-7
O=C(NCCCn1ccnc1)c1nc(Cn2cc([N+](=O)[O-])cn2)no1	i	2	9%	i	4%	-3
O=C(NCCc1ccccc1)C(=S)N1CCCCC1	i	0	-15%	?	6%[1.84 µM]	9
O=c1c2nncn2c2cccnc2n1CCNc1ncc(C(F)(F)F)cc1Cl	i	15	-1%	?	?	-1
C[C@H](CCCC(C)(C)O)[C@H]1CC[C@H]2[C@@H]3CC=C4C[C@@H](O)CC[C@]4(C)[C@H]3CC[C@]12C	/	/	-8%	/	-6%	/
Cc1noc(C)c1CSc1ccc2ccccc2n1	21µM*	13	?	i	-12%	-4
CCc1ccc(-n2c(=O)c3c4c(sc3n(CC(=O)c3ccc(Cl)cc3)c2=O)CCC4)cc1	i	/	/	i	/	/
CCc1nnc(NC(=O)c2ccc(Cl)c(S(=O)(=O)N3CCc4ccccc43)c2)s1	13µM*	1	22%	21µM*	-6%	3
O=[N+]([O-])c1ccc(/C=N/n2cnc3ccccc32)s1	?	-2	?	?	4.1µM*	12
Cc1ccnc(NC(=S)N2CCN(c3ccc(C#N)cc3)CC2)c1	i	/	/	i	/	/
Cc1cc(C)c(NC(=O)CN(C2CCCCC2)C2CCCCC2)c(C)c1	?	-16	3.7µM*	i	1.8µM*	-15
CC(C)c1ccc(NC(=O)C2CCN(C(=O)[C@@H]3Cc4ccccc4CN3)CC2)cc1	i	-88*	?	i	18µM*	-17
Cc1ccc(-c2cc(-c3ccco3)c3c(N)c(C(=O)NN)oc3n2)cc1	i	-1	7.3µM*	?	21µM*	-13
Cc1ccc(S(=O)(=O)N(CC(=O)c2ccc(Cl)cc2)C(=O)N2CCN(C)CC2)cc1	?	5	-1%	i	-2%	0
CCc1ccc(NC(=S)NC2CC3CCCC(C2)N3Cc2cccs2)cc1 (stereo not given)	18µM*	-42	0%	i	15µM*	35
O=C(N/N=C/c1ccccc1OC(F)F)c1cc(-c2ccncc2)nc2ccccc12	i	0	4.6µM*	18µM*	12µM*	-2
CCCn1c(SCC(=O)Nc2nnc(-c3ccccc3)s2)nnc1-c1ccccn1	i	11	18µM*	i	0%	-8
Cc1ccc(N(CC(=O)Nc2ccc(C)c(Cl)c2)S(=O)(=O)c2cccs2)cc1	i	/	/	i	/	/
O=C(C(=O)N1CCN(c2ccccc2F)CC1)c1ccccc1	i	/	/	i	/	/
C=CCn1nnc2sc3c(c2c1=O)CCC(C)C3 (stereo not given)	?	-6	3%	i	-33%	7

High-throughput results (PubChem BioAssay)
